# Compound activity (PubChem BioAssay)
# Only some compounds are listed: those with a hit (about 2.5% of all), similar ones and a draw of the others.
# ATG4B inh = inhibitors of human ATG4B cysteine protease; Q9Y4P1; ATG4B cleavage of LC3-PLA2, NBD-HPC fluorescence, 1 h; inhibition, % at 8.33 µM; 340,000 tested, 0.51% active; AID 504462; in the data active = inhibition above about 40%
# Target sequence (Q9Y4P1 whole entry, looked up): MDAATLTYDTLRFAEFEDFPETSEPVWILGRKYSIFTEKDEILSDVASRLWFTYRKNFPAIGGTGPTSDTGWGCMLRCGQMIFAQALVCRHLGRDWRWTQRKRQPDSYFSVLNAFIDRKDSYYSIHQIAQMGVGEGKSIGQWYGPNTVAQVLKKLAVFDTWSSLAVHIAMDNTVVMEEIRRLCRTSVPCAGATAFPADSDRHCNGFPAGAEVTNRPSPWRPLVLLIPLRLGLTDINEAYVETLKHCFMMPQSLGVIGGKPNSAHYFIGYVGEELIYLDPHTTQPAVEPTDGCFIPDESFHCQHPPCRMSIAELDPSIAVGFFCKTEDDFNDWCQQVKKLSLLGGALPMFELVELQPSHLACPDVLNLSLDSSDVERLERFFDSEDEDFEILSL
# V-ATPase pHluor = alters yeast V-ATPase proton transport; S. cerevisiae, pHLuorin cytosolic pH fluorescence; response, % at 10 µM; 350,000 tested, 0.37% active; AID 504577; in the data active = response mostly above about 7.3%, no sharp cut-off; inactive = mostly below about 5.4%; note: actives read high
# Mot1-301 SUMO = inhibitors of SUMOylation pathway: yeast Mot1-301 growth rescue; S. cerevisiae Mot1-301 growth rescue, ATP luminescence, 38.5C; percent above DMSO median, 100 means doubled; growth rescue, % at 18.8 µM; 320,000 tested, 1% active; AID 2716;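 active = every valid replicate shows activation above 250% relative to neutral control wells; inactive = the rest, any valid replicate at or below 250%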
# Efflux pump inh = blocks antifungal efflux pumps in multiplex yeast assay | S. cerevisiae Candida pump triplex, Nile Red efflux | inhibition, % at 10 µM | 330,000 tested, 0.44% active;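 active = plate passing quality check with inhibition over a set limit, or well fluorescence over plate mean plus 4 SD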;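 note: Nile Red retained in pooled yeast measured as flow cytometry median fluorescence; higher means more Nile Red kept so more efflux inhibition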
# AI-2 QS modul = Vibrio harveyi AI-2 quorum sensing modulation. Vibrio harveyi JMH597 AI-2 luminescence/OD600 ratio, 9 h; stronger effect = lower value; strain lacks LuxN and CqsS sensors; 0 = neutral-control median. activity change, % at 7.5 µM. 300,000 tested, 0.4% active; in the data active = activity change below about -75%, passing the limit was not always enough;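 note: luminescence divided by OD600 gain over 9 h not by final OD600 alone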
# ATG4B conf = ATG4B (human) inhibition, single-dose confirmed. shares compounds with ATG4B inh. AID 504757. ATG4B protease fluorescent substrate cleavage assay. inhibition, % at 8.33 µM. 320 tested, 92% active; in the data active = inhibition above about 39%
# PLA2 ctr = inhibits human PLA2, flagging false ATG4B inhibitors. AID 588402. 1,600 tested, 66% active. shares compounds with ATG4B inh. purified PLA2, NBD-C6-HPC fluorescence, 45 min. inhibition, % at 8.33 µM; in the data active = inhibition above about 50%
# Target sequence (P04054 whole entry, looked up): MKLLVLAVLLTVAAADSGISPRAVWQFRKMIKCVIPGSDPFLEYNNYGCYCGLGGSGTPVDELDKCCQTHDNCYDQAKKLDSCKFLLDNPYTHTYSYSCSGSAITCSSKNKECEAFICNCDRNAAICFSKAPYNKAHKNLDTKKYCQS
# Hits are given with their value; n = inactive; x = no result shown.
SMILES,ATG4B inh,V-ATPase pHluor,Mot1-301 SUMO,Efflux pump inh,AI-2 QS modul,PLA2 ctr,others
Cc1[nH]c(=S)sc1Cc1ccc(F)cc1,40,n,n,n,n,n,
CCC(=O)n1nc(NCc2ccccc2OC)nc1NCc1ccccc1OC,41.0,n,n,n,n,n,
CC1CC(C)(C)NC(=S)N1CCC(=O)N1CCc2ccccc2C1 (configuration not stated),n,n,n,n,x,x,
COc1ccc(OC)c(NC(=O)CCN2CCN(Cc3ccccc3)CC2)c1,n,n,n,n,n,x,
C=CCN1C(=O)C(Cc2ccccc2Cl)SC1=Nc1ccc(C(=O)O)cc1 (configuration not stated),55,n,n,n,n,59,
Cc1c(O)ccc2c(O)c(NC(=O)c3ccc4c(c3)CCC(C)(C)O4)c(=O)oc12,n,n,n,n,n,x,
C=CCn1c(-c2oc3nc(-c4ccccc4)cc(-c4ccccc4)c3c2N)n[nH]c1=S,42.1,n,n,n,n,n,ATG4B conf=69.5
O=C(c1cccc(S(=O)(=O)NCc2ccccc2)c1)N1CCN(c2ccccc2Cl)CC1,n,n,x,x,x,x,
N=C1/C(=C/c2cccs2)C(=O)N=C2SN=C(SCc3ccccc3)N12,50,n,n,n,n,62,
Cc1cc(C)cc(N(CCC#N)C(=O)COC(=O)c2nc3nc(C)cc(C)n3n2)c1,n,n,n,n,n,x,
O=C(Nc1cccc2ccccc12)c1cc2c(cc1Br)OCO2,n,n,n,n,n,x,
Cc1ccc(-c2nnc(Nc3ccc(CC(N)=O)cc3)c3ccccc23)cc1,97,n,n,n,n,97,
O=C(O)c1cc(NN=Nc2cccc(S(=O)(=O)O)c2)cc([N+](=O)[O-])c1,n,n,n,n,n,x,
CCc1ccccc1N1CCN(S(=O)(=O)c2cc(OC)ccc2OC)CC1,57,n,n,n,n,52,
O=C(O)c1ccc(/C=C2/SC(=S)N(Cc3ccccc3)C2=O)cc1,n,n,n,n,n,x,
O=C1CC(N2CCc3ccccc32)C(=O)N1c1ccc(F)cc1 (configuration not stated),n,n,x,n,n,x,
Clc1ccccn1,n,n,n,n,x,x,
Cc1cccc(C)c1NC(=O)CN1C(=O)S/C(=C\c2cccn2-c2cccc(C(=O)O)c2)C1=O,47,n,n,n,n,n,
Cc1ccc(-c2nnc(Nc3ccc(CC(N)=O)cc3)c3ccccc23)cc1S(=O)(=O)NCC1CCCO1 (configuration not stated),90,n,n,n,n,89,
CCN(C(=O)COC(=O)c1cc(-c2cccs2)nc2ccccc12)C1CCS(=O)(=O)C1 (configuration not stated),n,n,n,n,n,x,
Cc1cccc(Cc2cnc(NC(=O)c3ccc(C)o3)s2)c1,47,n,n,n,n,63,
COc1ccc(OC)c(NC(=O)CCn2ccnc2)c1,n,n,n,n,n,x,
CCOC(=O)c1c(NS(=O)(=O)c2ccc(Br)cc2)sc2c1CCC2,46,n,x,n,n,57,
Cc1ccc(S(=O)(=O)Nc2ccc3ccccc3n2)cc1,n,n,n,n,n,x,
O=C(O)c1cc(NN=Nc2cccc([N+](=O)[O-])c2)cc([N+](=O)[O-])c1,83,n,n,n,n,87,
SMILES,ATG4B inh,V-ATPase pHluor,Mot1-301 SUMO,Efflux pump inh,AI-2 QS modul,PLA2 ctr,others
O=C(CCCN1CCC(O)(c2ccc(Br)cc2)CC1)c1ccc(F)cc1,n,n,n,n,x,x,
O=C(O)CN1C(=O)/C(=C\c2cc(Br)ccc2OCc2ccc([N+](=O)[O-])cc2)SC1=S,n,n,n,n,n,x,
CC12CCC(=O)N1C(C(=O)Nc1cccc3ccccc13)CS2 (configuration not stated),n,n,n,n,n,x,
O=C(O)CN1C(=O)/C(=C\c2cc(Br)ccc2OCc2ccccc2F)SC1=S,55.8,n,n,n,n,51.4,
CC(C)(O)c1ccccc1CC[C@@H](SCC1(CC(=O)O)CC1)c1cccc(/C=C/c2ccc3ccc(Cl)cc3n2)c1,92,n,n,n,n,92,
Cc1ccc(S(=O)(=O)N2CCN(C(=O)CCC(=O)NCc3cccc(C(F)(F)F)c3)CC2)cc1,71,n,n,n,n,78,
CCOC(=O)c1cccc(NC(=O)COc2ccc([N+](=O)[O-])cc2)c1,n,n,n,n,n,x,
C=CCNc1nc(C)c(CNc2c(C)cc(C)cc2C)nc1C#N,n,n,n,n,n,x,
Cc1sc2nc(C(C)C)nc(SCC(=O)NCc3ccco3)c2c1C,41.7,n,n,n,n,n,ATG4B conf=50.2
COc1ccc(CN2CCC[C@]3(N[C@H](c4ccccc4)[C@@H]4C(=O)N(Cc5ccccc5)C(=O)[C@@H]43)C2=O)cc1,x,n,x,x,x,x,
O=C(c1ccc2c(c1)OCCCO2)c1cccs1,n,n,n,n,n,x,
Cc1c(Cl)c([N+](=O)[O-])nn1Cc1ccc(C(=O)Nc2ccc(Cl)cn2)o1,46,n,n,n,n,n,ATG4B conf=64
Cc1ccc(C(=O)NC(=S)N2CCN(C)CC2)cc1Br,n,n,x,x,n,x,
CCOC(=O)C1CCCN(C(=O)/C=C/c2cc(OC)c(OC)c(OC)c2)C1 (configuration not stated),n,n,n,n,n,x,
COc1ccc(Nc2cc(C(=O)N3CCc4ccccc4C3)c3ccccc3n2)c(OC)c1,67.7,n,n,n,n,81.5,
COc1ccc(CCNC(=O)C2CC3Cn4c(nc5ccccc54)C3N2c2ccccc2)cc1 (configuration not stated),n,n,n,n,n,x,
Cc1ccc(CS(=O)Cc2ccc(C(=O)NCc3ccccc3Br)o2)cc1 (configuration not stated),63,n,n,n,n,69,
COc1cccc(CNn2c(-c3cccc(C)c3)nc3ccccc3c2=O)c1,n,n,n,n,n,x,
C(=C\c1ccccc1)/CSc1nnc(-c2ccccc2)n1Cc1ccco1,66.9,n,n,n,n,66.0,
CC1CCc2nc3ccc(S(=O)(=O)N4CCC(C(=O)NCc5ccccc5Cl)CC4)cc3c(C(=O)O)c2C1 (configuration not stated),55,n,n,n,n,79,
Brc1ccc2c(c1)CN1CCCC1=N2,n,n,n,n,n,x,
CCN(CC)C(=O)Cn1c(=O)n(CCC(=O)Nc2ccc(F)cc2)c(=O)c2sccc21,n,n,n,n,n,x,
Cc1sc2nc(C(C)C)nc(SCC(=O)N3c4ccccc4CC3C)c2c1C (configuration not stated),75.1,n,n,n,n,77.1,
Cc1noc(C)c1COc1ccccc1C(=O)N1CCN(c2cccc(Cl)c2)CC1,n,n,n,n,x,x,
O=C(O)c1cc(Nc2cc(Cl)c3nonc3c2[N+](=O)[O-])ccc1O,n,n,n,n,n,x,
